Screens as filed in PubChem BioAssay.
Most compounds without a hit are left out; they make up all but 2.2% or so of the library.
Efflux pump inh: blocks antifungal efflux pumps in multiplex yeast assay | S. cerevisiae Candida pump triplex, Nile Red efflux | inhibition, % at 10 µM | hit rate 0.44% among 330,000 | AID 485275;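 active = plate passing quality check with inhibition over a set limit, or well fluorescence over plate mean plus 4 SD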;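 note: Nile Red retained in pooled yeast measured as flow cytometry median fluorescence; 0% = buffer negative control and 100% = Enniatin B positive control; higher means more Nile Red kept so more efflux inhibition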
Mot1-301 SUMO: inhibitors of SUMOylation pathway: yeast Mot1-301 growth rescue; S. cerevisiae Mot1-301 growth rescue, ATP luminescence, 38.5C; percent above DMSO median, 100 means doubled; hit rate 1% among 320,000; growth rescue, % at 18.8 µM;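 active = every valid replicate shows activation above 250% relative to neutral control wells; inactive = the rest, any valid replicate at or below 250%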;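 note: OY570 slx delta 5 strain wells were the positive control but not used for scaling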
HGIII-sPLA2 inh: Blocks human group III sPLA2 activity. QFRET BODIPY PC-A2 liposome hydrolysis, fluorescence. inhibition, % at 12.2 µM. hit rate 0.56% among 370,000. AID 743126;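 active = inhibition above mean plus 3 SD of compounds lying within the high and low control bounds, cut at about 19% in these data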;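 note: 0% = median of test compound wells and 100% = no enzyme DMSO wells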
Target sequence (Q9NZ20 whole entry, looked up): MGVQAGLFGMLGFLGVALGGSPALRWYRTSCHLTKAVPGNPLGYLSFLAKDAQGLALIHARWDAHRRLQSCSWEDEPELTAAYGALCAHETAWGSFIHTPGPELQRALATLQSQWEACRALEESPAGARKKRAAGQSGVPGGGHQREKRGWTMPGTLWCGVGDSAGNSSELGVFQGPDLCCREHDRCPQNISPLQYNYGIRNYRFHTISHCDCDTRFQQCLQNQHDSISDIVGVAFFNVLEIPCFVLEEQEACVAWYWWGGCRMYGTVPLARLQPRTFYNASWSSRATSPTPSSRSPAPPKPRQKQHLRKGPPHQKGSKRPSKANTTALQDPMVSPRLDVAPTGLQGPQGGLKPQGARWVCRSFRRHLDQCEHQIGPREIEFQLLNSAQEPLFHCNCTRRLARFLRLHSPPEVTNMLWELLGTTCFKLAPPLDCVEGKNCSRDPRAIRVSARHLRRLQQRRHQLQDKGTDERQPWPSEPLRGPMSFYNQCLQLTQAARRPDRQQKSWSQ
SKN-1 block: C. elegans SKN-1 inhibition; C. elegans VP596 Pgst-4::GFP/RFP ratio, acrylamide-induced, 24 h; inhibition, % at 21.8 µM; hit rate 0.49% among 360,000; AID 624304;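 active = interference check ratio from 0.5 to 1.5 plus GFP to RFP signal ratio inhibition reaching or exceeding a fixed threshold, cut at about 30% in these data, passing the limit was not always enough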
Yeast cmpd fluor: counter-screen for efflux pump inhibitors: compound fluorescence; shares compounds with Efflux pump inh; S. cerevisiae AD/pABC3, flow cytometry; fluorescence ratio to DMSO, % at 10 µM; hit rate 4% among 1,700;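 active = fluorescence ratio to DMSO above its plate's cutoff, the plate mean ratio plus 5 SD, cut at about 210% in these data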;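 note: unstained yeast with no Nile Red so the signal is compound autofluorescence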
Mdr1 pump inh: blocks the Candida albicans Mdr1 efflux pump in yeast. shares compounds with Efflux pump inh. S. cerevisiae AD/CaMDR1, Nile Red efflux, flow cytometry. hit rate 1% among 1,700. inhibition, % at 10 µM; in the data active = inhibition above about 26%;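 note: 0% = DMSO vehicle and 100% = reference inhibitor; higher means more Nile Red retained so more efflux inhibition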
Cdr2 pump inh: Candida Cdr2 efflux pump inhibition; hit rate 4% among 1,700; S. cerevisiae AD/CaCDR2, Nile Red retention, flow cytometry; Nile Red retention ratio vs DMSO, % at 10 µM; shares compounds with Efflux pump inh; in the data active = Nile Red retention ratio vs DMSO above about 190%;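 note: higher ratio means more blocking of Cdr2 efflux of the dye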
Cdr1 pump inh: blocks the Candida albicans Cdr1 efflux pump in yeast | shares compounds with Efflux pump inh | S. cerevisiae AD/CaCDR1, Nile Red efflux, flow cytometry | inhibition, % at 10 µM | hit rate 1% among 1,700 | AID 588522;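 active = inhibition above the screen-wide mean plus twice its standard deviation, cut at about 32% in these data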
Active calls of the source: *.

Screening Cn1c(N2CCN(C(c3ccccc3)c3ccccc3)CC2)nc2ccccc21 returned Efflux pump inh 0.5*, Mot1-301 SUMO 4.8, HGIII-sPLA2 inh -7.5, SKN-1 block 3.3, Yeast cmpd fluor 98.9, Mdr1 pump inh -0.4, Cdr2 pump inh 104.2 and Cdr1 pump inh 0.3.
`COc1cc(Cn2c3ccc(NC(=S)NCc4ccc(C)cc4)cc3c(=O)n2C)ccc1F` gave HGIII-sPLA2 inh -0.7 and SKN-1 block -1.7.
`CCC(C)N(C(=O)COc1ccccc1C(=O)NCc1ccccc1)C1CCS(=O)(=O)C1` (configuration not stated) gave Efflux pump inh 0.1, Mot1-301 SUMO -11.8, HGIII-sPLA2 inh -3.9 and SKN-1 block 6.9.
COC(=O)c1c(NC(=O)c2ccn(C)n2)sc2c1CCC2 was read as Efflux pump inh -0.5, Mot1-301 SUMO 170.6, HGIII-sPLA2 inh 1.1, SKN-1 block -9.9, Yeast cmpd fluor 102.2, Mdr1 pump inh -0.1, Cdr2 pump inh 106.3 and Cdr1 pump inh 0.1.
Cc1cc(C)c2c(N)c(C(=O)NN3CC(=O)N(c4ccccc4F)CC3=O)sc2n1 was read as Efflux pump inh 0.8*, Mot1-301 SUMO 127.8, HGIII-sPLA2 inh 2.1, SKN-1 block 5.7, Yeast cmpd fluor 93.7, Mdr1 pump inh -0.4, Cdr2 pump inh 90.9 and Cdr1 pump inh -0.4.
CCOc1ccccc1/C=N/NC(=O)c1nnn(-c2nonc2N)c1CN1CCC(C)CC1 was read as Efflux pump inh 0.6*, Mot1-301 SUMO -13.4, HGIII-sPLA2 inh -3.5, SKN-1 block 12.6, Yeast cmpd fluor 85.5, Mdr1 pump inh -0.1, Cdr2 pump inh 93.2 and Cdr1 pump inh -0.4.
For COc1cc(N2CCCC2)c(OC)cc1/C=C1/NC(=S)NC1=O the results were Efflux pump inh 0.5*, Mot1-301 SUMO -18.4, HGIII-sPLA2 inh -19.0, SKN-1 block 9.3, Yeast cmpd fluor 288.7*, Mdr1 pump inh 0.0, Cdr2 pump inh 120.4 and Cdr1 pump inh 0.0.
For Clc1ccc(OCCCCN2CCCCC2)cc1 the results were Efflux pump inh 0.1, Mot1-301 SUMO 36.9 and SKN-1 block 6.7.
Cc1ccc(S(=O)(=O)N2CCCc3nc(-c4ccc(Br)cc4)ccc32)cc1 was read as HGIII-sPLA2 inh 17.2.
Screening CCC1Nc2ncnc(N3CCN(c4ccccc4)CC3)c2N(Cc2ccccc2)C1=O (configuration not stated) returned Efflux pump inh 0.1, Mot1-301 SUMO 4.3, HGIII-sPLA2 inh -7.2, SKN-1 block 21.3, Yeast cmpd fluor 107.2, Mdr1 pump inh -0.2, Cdr2 pump inh 120.4 and Cdr1 pump inh 0.0.
Screening CC(=O)OCCCNc1cc(Sc2ccc(C)cc2)c2nonc2c1[N+](=O)[O-] returned Efflux pump inh 12.7*, Mot1-301 SUMO -1.8, HGIII-sPLA2 inh 1.9, SKN-1 block -5.7, Yeast cmpd fluor 88.0, Mdr1 pump inh -0.2, Cdr2 pump inh 102.9 and Cdr1 pump inh 0.5.
`COc1ccc(-c2sc3ccc(OC)cc3c2-c2ccc(OCCN3CCOCC3)cc2)cc1` gave Efflux pump inh 51.9*, SKN-1 block -33.7, Yeast cmpd fluor 99.8, Mdr1 pump inh 15.8, Cdr2 pump inh 95.6 and Cdr1 pump inh 55.1*.
For CCN(CC)C(=O)Cn1c(C)c(/C=C/c2cc[n+](C)cc2)c2ccccc21 the results were Efflux pump inh 0.4, Mot1-301 SUMO 1.5, HGIII-sPLA2 inh -13.2, SKN-1 block -2.8, Yeast cmpd fluor 365.4*, Mdr1 pump inh 0.5, Cdr2 pump inh 120.5 and Cdr1 pump inh 0.2.
`CCN(c1ccc(C(=O)CSc2nnc(C3CC3)n2C2CC2)cc1)S(C)(=O)=O` gave Efflux pump inh 0.3, Mot1-301 SUMO 3.0, HGIII-sPLA2 inh -5.5 and SKN-1 block 9.1.
Screening Cc1cc(C)cc(N(C(=O)Cn2nnc(-c3ccccc3)n2)C(C(=O)NC2CCCCC2)c2ccccn2)c1 (configuration not stated) returned Efflux pump inh 6.4*, Mot1-301 SUMO -5.1, HGIII-sPLA2 inh 1.5, SKN-1 block 9.3, Yeast cmpd fluor 105.4, Mdr1 pump inh -0.1, Cdr2 pump inh 100.8 and Cdr1 pump inh 0.1.
`O=C(/C=C/c1ccc(Br)cc1)c1ccc(NC(=O)c2ccco2)cc1` gave Efflux pump inh 5.8*, Mot1-301 SUMO 8.6, HGIII-sPLA2 inh -17.8, SKN-1 block 7.6, Yeast cmpd fluor 106.7, Mdr1 pump inh 0.2, Cdr2 pump inh 107.8 and Cdr1 pump inh 0.1.
`Nc1nc2c(ncn2[C@@H]2O[C@H](C(=O)N[C@H](Cc3ccccc3)C(=O)NC3CCCCC3)[C@@H](O)[C@H]2O)c(=O)[nH]1` gave HGIII-sPLA2 inh 6.8.
Screening Cc1ccc(CN2C(=O)C(CC(C)C)Nc3ncnc(N4CCN(c5ccccc5)CC4)c32)cc1 (configuration not stated) returned Efflux pump inh -0.2, Mot1-301 SUMO -21.9, HGIII-sPLA2 inh 4.0, SKN-1 block -4.3, Yeast cmpd fluor 109.0, Mdr1 pump inh 0.0, Cdr2 pump inh 116.6 and Cdr1 pump inh 0.0.
For Cc1ccc(C)c(NC(=O)CCC(=O)N/N=C/c2cc([N+](=O)[O-])ccc2O)c1 the results were Efflux pump inh 1.4*, Mot1-301 SUMO 4.6, HGIII-sPLA2 inh 0.9, SKN-1 block 13.3, Yeast cmpd fluor 103.4, Mdr1 pump inh -0.2, Cdr2 pump inh 97.2 and Cdr1 pump inh -0.1.
For O=C(CSc1n[nH]c(-c2cccs2)n1)N1CCOCC1 the results were Efflux pump inh -0.1, Mot1-301 SUMO -0.4, HGIII-sPLA2 inh 4.2 and SKN-1 block 12.6.
`CC1Oc2ccccc2N(CC(=O)c2ccc(F)cc2)C1=O` (configuration not stated) gave Efflux pump inh 1.1*, Mot1-301 SUMO 121.1, HGIII-sPLA2 inh 0.9, SKN-1 block 9.7, Yeast cmpd fluor 99.8, Mdr1 pump inh -0.1, Cdr2 pump inh 99.7 and Cdr1 pump inh -0.1.
For O=C(NC(=S)N1CCCC1)c1cccc([N+](=O)[O-])c1 the results were Efflux pump inh 0.4, Mot1-301 SUMO -16.5, HGIII-sPLA2 inh 0.9 and SKN-1 block 1.7.
For COC(=O)[C@]12C[C@H](CC(=O)NCc3ccc(C)o3)C(=O)N(Cc3ccc(Cl)cc3Cl)C1=C[C@H](C1CCCC1)O[C@@H]2C the results were HGIII-sPLA2 inh -16.1.
For Cc1ccccc1NC(=O)NCCc1nc2ccccc2[nH]1 the results were Efflux pump inh 0.1, Mot1-301 SUMO -8.5, HGIII-sPLA2 inh 0.2 and SKN-1 block 24.0.
For COc1cccc(CN(CC(=O)NCC2CCCO2)C(=O)CCC(=O)Nc2cc(C)on2)c1 (configuration not stated) the results were Efflux pump inh 0.0, HGIII-sPLA2 inh -3.0, SKN-1 block -13.0, Yeast cmpd fluor 124.4, Mdr1 pump inh 0.2, Cdr2 pump inh 109.9 and Cdr1 pump inh 0.4.
Screening Fc1ccc(N2CCN(C3CCC(c4ccccc4)CC3)CC2)cc1 (configuration not stated) returned Efflux pump inh -0.1, Mot1-301 SUMO -11.9, HGIII-sPLA2 inh 4.8 and SKN-1 block -11.8.
For O=C(O)c1cccc(C(=O)c2cccc3ccccc23)c1 the results were Efflux pump inh 0.0, Mot1-301 SUMO 18.6, HGIII-sPLA2 inh 4.5 and SKN-1 block 1.4.
CN1CCN(c2nc(Nc3ccc(F)cc3)nc(Nc3ccc(F)cc3)n2)CC1 was read as Efflux pump inh -0.1, Mot1-301 SUMO -3.1, HGIII-sPLA2 inh -7.9 and SKN-1 block 10.9.
